# According to publication PMC5540273 (PLoS ONE, 2017):
# System: TIE1
# Details: concentration: 1 μM, replicates: in singlicate; n = 1
# 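Further: KINOMEscan kinase panel screen.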
row,SMILES,%Inh
1,Cl.Nc1ncnc2occ(-c3ccc(NC(=O)Nc4cc(C(F)(F)F)ccc4F)cc3)c12 [SB-707548],98.7%
2,O=C(NOCC1CC1)c1ccc(F)c(F)c1Nc1ccc(I)cc1Cl,0%
3,CCc1ccnc(/C=C/c2n[nH]c3cc(Sc4ccccc4C(=O)NC)ccc23)c1,48%
4,CN1c2ccc(CNc3ccc(F)cc3)cc2-c2c(cnn2C)S1(=O)=O,0%
5,COc1cc2c(cc1OC[C@@H](O)CO)ncc1c3ccc(C#N)cc3[nH]c21,0%
6,COc1ccc(S(=O)(=O)NC2CCN(c3cc(C)nc(Nc4cccc(C#N)c4)n3)CC2)cc1.O=C(O)C(F)(F)F [GSK1653539],0%
7,Cc1ccc(NC(=O)c2ccnc(N3CCN(C)CC3)c2)cc1-c1ccc(C(=O)NCC2CC2)cc1 [GW775604],2%
8,Cc1c2ccc(N(C)c3ccnc(Nc4cccc(S(N)(=O)=O)c4)n3)cc2nn1Cc1ccccc1.Cl.Cl [GW787226],92.2%
9,CC(=O)Nc1ccc(COc2ccc(Nc3ccnc4cc(-c5ccccn5)ccc34)cc2)cc1.Cl [GW440148],26%
10,Cc1nnc(-c2ccc3occ(-c4ccc(C(C)O)cc4)c3c2)o1 (centres unmarked),18%
11,CNc1ncnc2[nH]ncc12 [SKF-18355],0%
12,Cn1cc(-c2ccc3c(c2)CCN3C(=O)Cc2ccccc2Cl)c2c(N)ncnc21 [GSK2608885],96%
13,Cc1cccc(-c2nc(-c3ccc(S(C)(=O)=O)cc3)sc2-c2ccncc2)c1,0%
14,O=C1NC(=O)C(N2CCc3ccccc32)=C1c1cccc(Cl)c1 [SB-408010],0%
15,Cc1cccc(Cn2ccn3c(=O)cc(N4CCOCC4)nc23)c1 [GSK2297542],0%
16,Cl.Oc1cccc(Nc2ccnc3cc(-c4ccncc4)ccc23)c1 [GW494601],50%
17,O=c1cc(N2CCOCC2)nc2n(Cc3cccc(F)c3)ccn12 [GSK2297430],7%
18,CC(C)(C)n1cnc2c(N)ncnc21 [SKF-97359],0%

row,SMILES,%Inh
1,Fc1ccc(-c2nn3c(OCC(F)(F)F)cccc3c2-c2ccncc2)cc1 [GW514784],0%
2,CSc1ccc(-c2cc3ncnc(SCC(=O)O)c3s2)cc1,0%
3,[2H]C([2H])(c1cccc(C(F)(F)F)c1C)n1ccn2c(=O)nc(N3CCOCC3)cc12 [GSK2336394],11%
4,Cc1ccc(C(=O)NCC(N)=O)cc1-n1c(C)cc(OCc2ccc(F)cc2F)c(Br)c1=O,0%
5,COc1cc2ncn(-c3cc(OCc4sccc4Cl)c(C(N)=O)s3)c2cc1OC [GSK448459],36%
6,O=C(NCCNc1ccnc(Nc2ccc(F)cc2)n1)c1cc2ccccc2s1 [GSK1379874],0%
7,O=C(NCCNc1ccnc(Nc2ccc(F)cc2)n1)Nc1ccccc1F [GSK1379880],0%
8,CCn1cnc2c(N)ncnc21 [GW345098],6%
9,Cc1cn2c(=O)cc(N3CCOCC3)nc2n1Cc1cccc(Cl)c1Cl [GSK2334006],50%
10,CN(C(=O)c1ccc(-c2cc(-c3c[nH]nc3-c3ccccn3)ccn2)cc1)C1CCOCC1 [GW810083],0%
11,COC(=O)Nc1nc2cc(Oc3ccc(NC(=O)Nc4cc(F)ccc4F)cc3)ccc2[nH]1.Cl [GW701424],93.2%
12,COc1ccc(CNC(=O)NC2CCN(c3ccnc(Nc4ccc(OC)cc4)n3)C2)cc1 (centres unmarked) [GSK1379727],17%
13,Cc1cccc(-c2nc(Nc3ccc4ncsc4c3)c3ccccc3n2)n1 [GW867588],0%
14,NS(=O)(=O)c1cccc(-c2ccc3ncc(N4CCOCC4)nc3c2)c1 [GSK1535721],0%
15,C[C@@H](Oc1cc(-n2cnc3ccc(NC(=O)NC(C)(C)C)cc32)sc1C(N)=O)c1ccccc1Cl [GSK346294],3%
16,COc1ccc(Nc2nccc(N3CCC(NC(=O)Nc4cccc(C(C)=O)c4)C3)n2)cc1 (centres unmarked) [GSK1379731],0%
17,Cc1nnc(-c2ccc3ncc(-c4ccc(S(C)=O)cc4)n3c2)o1 (centres unmarked),5%

# System: T1, TIE2
# T1 construct: gene TEK
# Details: concentration: 1 μM, replicates: in singlicate; n = 1
row,SMILES,%Inh
1,Cl.Nc1ncnc2occ(-c3ccc(NC(=O)Nc4cc(C(F)(F)F)ccc4F)cc3)c12 [SB-707548],99.8%
2,O=C(NOCC1CC1)c1ccc(F)c(F)c1Nc1ccc(I)cc1Cl,0%
3,CCc1ccnc(/C=C/c2n[nH]c3cc(Sc4ccccc4C(=O)NC)ccc23)c1,8%
4,CN1c2ccc(CNc3ccc(F)cc3)cc2-c2c(cnn2C)S1(=O)=O,0%
5,COc1cc2c(cc1OC[C@@H](O)CO)ncc1c3ccc(C#N)cc3[nH]c21,0%
6,COc1ccc(S(=O)(=O)NC2CCN(c3cc(C)nc(Nc4cccc(C#N)c4)n3)CC2)cc1.O=C(O)C(F)(F)F [GSK1653539],0%
7,Cc1ccc(NC(=O)c2ccnc(N3CCN(C)CC3)c2)cc1-c1ccc(C(=O)NCC2CC2)cc1 [GW775604],0%
8,Cc1c2ccc(N(C)c3ccnc(Nc4cccc(S(N)(=O)=O)c4)n3)cc2nn1Cc1ccccc1.Cl.Cl [GW787226],77%
9,CC(=O)Nc1ccc(COc2ccc(Nc3ccnc4cc(-c5ccccn5)ccc34)cc2)cc1.Cl [GW440148],6%
10,NCCNS(=O)(=O)c1ccc(-c2ccnc3[nH]ccc23)cc1 [GSK977617],0%
11,Cc1nnc(-c2ccc3occ(-c4ccc(C(C)O)cc4)c3c2)o1 (centres unmarked),16%
12,CNc1ncnc2[nH]ncc12 [SKF-18355],2%
13,Cn1cc(-c2ccc3c(c2)CCN3C(=O)Cc2ccccc2Cl)c2c(N)ncnc21 [GSK2608885],97.4%
14,Cc1cccc(-c2nc(-c3ccc(S(C)(=O)=O)cc3)sc2-c2ccncc2)c1,0%
15,O=C1NC(=O)C(N2CCc3ccccc32)=C1c1cccc(Cl)c1 [SB-408010],12%
16,Cc1cccc(Cn2ccn3c(=O)cc(N4CCOCC4)nc23)c1 [GSK2297542],0%
17,Cl.Oc1cccc(Nc2ccnc3cc(-c4ccncc4)ccc23)c1 [GW494601],48%
18,O=c1cc(N2CCOCC2)nc2n(Cc3cccc(F)c3)ccn12 [GSK2297430],0%

row,SMILES,%Inh
1,CC(C)(C)n1cnc2c(N)ncnc21 [SKF-97359],17%
2,Fc1ccc(-c2nn3c(OCC(F)(F)F)cccc3c2-c2ccncc2)cc1 [GW514784],0%
3,CSc1ccc(-c2cc3ncnc(SCC(=O)O)c3s2)cc1,0%
4,[2H]C([2H])(c1cccc(C(F)(F)F)c1C)n1ccn2c(=O)nc(N3CCOCC3)cc12 [GSK2336394],0%
5,Cc1ccc(C(=O)NCC(N)=O)cc1-n1c(C)cc(OCc2ccc(F)cc2F)c(Br)c1=O,0%
6,COc1cc2ncn(-c3cc(OCc4sccc4Cl)c(C(N)=O)s3)c2cc1OC [GSK448459],0%
7,O=C(NCCNc1ccnc(Nc2ccc(F)cc2)n1)c1cc2ccccc2s1 [GSK1379874],0%
8,O=C(NCCNc1ccnc(Nc2ccc(F)cc2)n1)Nc1ccccc1F [GSK1379880],0%
9,CCn1cnc2c(N)ncnc21 [GW345098],2%
10,Cc1cn2c(=O)cc(N3CCOCC3)nc2n1Cc1cccc(Cl)c1Cl [GSK2334006],19%
11,CN(C(=O)c1ccc(-c2cc(-c3c[nH]nc3-c3ccccn3)ccn2)cc1)C1CCOCC1 [GW810083],1%
12,COC(=O)Nc1nc2cc(Oc3ccc(NC(=O)Nc4cc(F)ccc4F)cc3)ccc2[nH]1.Cl [GW701424],73%
13,COc1ccc(CNC(=O)NC2CCN(c3ccnc(Nc4ccc(OC)cc4)n3)C2)cc1 (centres unmarked) [GSK1379727],0%
14,Cc1cccc(-c2nc(Nc3ccc4ncsc4c3)c3ccccc3n2)n1 [GW867588],0%
15,NS(=O)(=O)c1cccc(-c2ccc3ncc(N4CCOCC4)nc3c2)c1 [GSK1535721],0%
16,C[C@@H](Oc1cc(-n2cnc3ccc(NC(=O)NC(C)(C)C)cc32)sc1C(N)=O)c1ccccc1Cl [GSK346294],0%
17,COc1ccc(Nc2nccc(N3CCC(NC(=O)Nc4cccc(C(C)=O)c4)C3)n2)cc1 (centres unmarked) [GSK1379731],0%
18,Cc1nnc(-c2ccc3ncc(-c4ccc(S(C)=O)cc4)n3c2)o1 (centres unmarked),6%
